Potency and affinity values are given separately. The source made the active and inactive calls.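 The calls were made as follows: active = fitted IC50 of 30 µM or less, with percent of control binding at that IC50 of 60 or less; inactive = the rest.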
Molecular target: Mothers against decapentaplegic homolog 3 (Homo sapiens) (UniProt P84022)
Assay: blockers of Smad3 complex formation in lysate – cell lysate, secondary confirmation, chemiluminescent ELISA, HEK293 lysate, dose response (AID 1058)

Chain of Mothers against decapentaplegic homolog 3 (Homo sapiens) (P84022 whole entry, looked up): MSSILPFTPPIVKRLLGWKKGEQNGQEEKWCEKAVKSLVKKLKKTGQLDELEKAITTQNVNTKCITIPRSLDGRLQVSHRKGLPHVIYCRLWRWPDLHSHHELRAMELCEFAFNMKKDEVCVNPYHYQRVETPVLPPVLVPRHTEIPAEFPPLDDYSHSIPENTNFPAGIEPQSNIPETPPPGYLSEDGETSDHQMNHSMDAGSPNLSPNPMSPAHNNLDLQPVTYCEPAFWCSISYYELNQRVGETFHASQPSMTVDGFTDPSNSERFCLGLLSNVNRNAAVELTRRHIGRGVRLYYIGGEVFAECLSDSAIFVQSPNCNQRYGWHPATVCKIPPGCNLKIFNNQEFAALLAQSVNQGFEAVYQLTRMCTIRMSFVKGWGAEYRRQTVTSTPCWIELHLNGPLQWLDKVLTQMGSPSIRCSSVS

Oc1cc2c(cc1C(c1ccc(F)cc1)N1CCOCC1)OCO2 (stereo unspecified)
outcome: inactive
